Cruzain noTriton: blocks cruzain activity in detergent-free assay | P25779 | purified cruzain, Z-FR-AMC fluorescence, no detergent | Potency, µM, inactives show max response, negative = inhibition, most hits filed as inhibitors | 200,000 compounds, 2.3% hits | AID 1476;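 further: plate controls were enzyme without inhibitor for no effect and buffer without enzyme for full effect; nearly all actives have a fitted effect of over 40% in size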
Target sequence (P25779 123-467 limits assumed): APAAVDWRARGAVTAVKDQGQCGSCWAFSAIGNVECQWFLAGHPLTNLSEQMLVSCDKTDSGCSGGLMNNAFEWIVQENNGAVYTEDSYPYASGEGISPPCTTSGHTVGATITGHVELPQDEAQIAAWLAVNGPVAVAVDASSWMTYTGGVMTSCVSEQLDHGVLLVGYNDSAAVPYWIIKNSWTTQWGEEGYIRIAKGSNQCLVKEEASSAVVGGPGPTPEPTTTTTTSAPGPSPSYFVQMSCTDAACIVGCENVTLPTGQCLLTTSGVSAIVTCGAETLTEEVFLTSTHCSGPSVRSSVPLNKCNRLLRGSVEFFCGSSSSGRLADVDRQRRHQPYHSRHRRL
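Purified cruzain at 1.5 nM, pre-incubated 15 min with compound at room temperature in 100 mM sodium acetate pH 5.5, 5 mM DTT, 0.00005% Triton X-100. Reaction started with 2 uM Z-FR-AMC; AMC fluorescence increase over 60 s gives rate.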
Cruzain Triton: inhibitors of Trypanosoma cruzi cruzain with detergent | AID 1478 | P25779 | 200,000 compounds, 0.43% hits | purified cruzain, Z-FR-AMC fluorescence, 0.01% Triton | Potency, µM, inactives show max response, negative = inhibition, hits mostly inhibitors;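 further: plate controls were neutral wells for no effect and buffer without enzyme for full effect; nearly all actives have a fitted effect of over 40% in size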
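In this qHTS format, compounds are incubated with 1.5 nM cruzain for 15 min at room temperature before 2 uM Z-FR-AMC is added. Release of AMC is followed at 360/450 nm, and progress is taken as the 60 s fluorescence difference.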
* marks the source's active call; other numbers are inactive results; ? = inconclusive. Only some compounds are listed: those with a hit (about 2.5% of all), similar ones and a draw of the others. The call rests on the fitted dose curve; in most records, active means well fitted curve in the direction sought with a large enough effect; inconclusive means small, poorly fitted or top-dose-only effect, or another doubt; inactive means no such curve, though single readings can be large; an effect the other way counts as inactive or inconclusive. Potency means the concentration at half of the fitted maximal effect.

SMILES	Cruzain noTriton	Cruzain Triton
Oc1oc(-c2ccco2)nc1C=Nc1ccccc1	-9%	-21%
CN(C)c1ccc(C(CNC(=O)c2ccccc2Br)c2c[nH]c3ccccc23)cc1 (centres undefined)	25µM*	-3%
COc1ccccc1NC(=O)c1ccc(S(=O)(=O)N2CCCC2)cc1	-1%	-1%
CCc1cccc(NC(=O)c2ccc(CN3C(=O)C(C)=C(c4ccc(OC)cc4)S3(=O)=O)cc2)c1	25µM*	-7%
COc1ccc(OC)c(CNC(=O)NCc2noc3ccc(C)cc23)c1	8%	5%
CC(C)C(C(=O)OCC(=O)c1cccc([N+](=O)[O-])c1)N1C(=O)[C@@H]2[C@H]3CC[C@H](C3)[C@@H]2C1=O (some centres undefined)	?	16µM*
CCC1CCc2nc3sc(C(=O)Nc4cccc(C(F)(F)F)c4)c(N)c3cc2C1 (centres undefined)	-34%	-3%
COc1ccc(C(=O)Nc2ccccc2)cc1[N+](=O)[O-]	-3%	-5%
O=C(Nc1ccc(N2CCN(C(=O)c3ccccc3)CC2)cc1)c1ccc(Br)o1	?	-5%
COc1cc(-c2nnc(SCCOc3ccc(Cl)cc3)o2)cc(OC)c1OC	?	-5%
Cc1nc(-c2ccc(S(=O)(=O)Nc3ccc(C#N)cc3)cc2)co1	-1%	-9%
CCN(CC)c1ccc(NC(=O)/C=C/c2cc(Br)ccc2OC)cc1	25µM*	-4%
Cc1ccc(S(=O)(=O)N2CCCOC2CNC(=O)C(=O)NCCc2c[nH]c3ccccc23)cc1 (centres undefined)	?	-5%
CCCC(=O)NCCc1nc2ccccc2n1Cc1c(F)cccc1Cl	0%	?
Cc1ccc(-n2ncc3c(NCc4ccccc4)ncnc32)cc1	-25%	5%
O=c1cnc2cnc(Nc3ccccc3)nc2n1CCc1ccccc1	20%	2%
Cc1ccc2cc(C#N)c(SCC(=O)NCc3ccco3)nc2c1	?	-6%
COc1ccc(/C=N/Nc2ccc([N+](=O)[O-])cc2)cc1Cn1cc([N+](=O)[O-])cn1	20µM*	-2%
COc1ccc(Oc2nc(Oc3ccc(OC)cc3)nc(Oc3ccc(OC)cc3)n2)cc1	3.2µM*	2%
Clc1ccc(-c2noc(-c3cccnc3N3CCN(c4ccccc4)CC3)n2)cc1	2%	-3%
C/C(=N\Nc1nc(-c2cc(C)ccc2C)cs1)c1cc2ccccc2oc1=O	25µM*	?
CCc1cccc(CC)c1NC(=O)C1SC(=Nc2ccccc2C)C(c2nc3ccccc3s2)=C1N (centres undefined)	6.3µM*	2%
COc1ccc(CNc2ccnc(-c3ccccc3C(F)(F)F)n2)c(OC)c1	8%	-10%
Cc1cc(NC(=O)CCS(=O)(=O)c2cc3c4c(c2)CCN4C(=O)CC3)ccc1Br	3%	4%
CCSc1nnc(NC(=O)CSc2nc3c(c(=O)n2-c2ccccc2OC)SCC3)s1	-28%	28µM*
SMILES	Cruzain noTriton	Cruzain Triton
COc1ccc(-c2csc(-c3c(N)c(C(=O)c4ccccc4)n4ccccc34)n2)cc1	?	2%
CC(C)c1ccc(/C=C(/C#N)c2nnc(NC(=O)c3ccccc3)s2)cc1	13µM*	-6%
Cc1ccc(C)c(NC(=S)NC(NC(=O)Cc2cccc3ccccc23)C(Cl)(Cl)Cl)c1 (centres undefined)	7.9µM*	-2%
CC(C)n1cc(/C=C2\NC(=O)N(c3cccc(Cl)c3)C2=O)c2ccccc21	25µM*	-1%
O=C(NCCOc1ccccc1)c1cc(C(=O)NCCOc2ccccc2)cc([N+](=O)[O-])c1	-2%	-5%
CN(C)Cc1c(O)ccc2oc(Cc3ccccc3)cc12	-5%	-1%
Cc1cc(=O)[nH]c2nnc(SCc3cccc(C(F)(F)F)c3)n12	-4%	-2%
Cc1cc(C)c2sc(NNC(=O)c3ccc(S(=O)(=O)N4CCc5ccccc5C4)cc3)nc2c1	6.3µM*	4%
Cc1ccc(CNC(=O)CCC(=O)N2CC3CCCN3c3ccccc32)cc1 (centres undefined)	-8%	-8%
Nc1cccc(N)c1	?	11µM*
CC(=O)Nc1nonc1-c1nnc(SCC(=O)Nc2cc(C)ccc2C)n1-c1ccccc1	?	-1%
CCOC(=O)c1cc2c(=O)n3ccccc3nc2n(Cc2ccco2)c1=NC(=O)c1cccc(C)c1	-1%	-12%
CC(CCC(=O)O)C1CCC2C3CC(O)[C@@H]4CC(O)CC[C@]4(C)C3CC[C@@]12C (some centres undefined)	?	6%
CCOc1ccc(Nc2nc(-c3cccc(Cl)c3)c3c(n2)-c2ccccc2OC3)cc1	-1%	-5%
CCSc1nnc(NC(=O)c2cc3c(s2)CCCC3)s1	7.9µM*	9%
CCN(CC)CCCNC(=O)c1ccc2nc(N3CCCCC3)sc2c1	13%	-5%
COc1ccc(-c2cn(-c3ccc(C)cc3)c(S(=O)(=O)CC(=O)Nc3ccc(F)cc3)n2)cc1	16µM*	-11%
O=C(COC(=O)c1c2c(nc3ccccc13)CCCC2)Nc1ccc2c(c1)OCO2	25µM*	-6%
CC(C)c1ccc(/C=C(\C#N)c2nc(-c3ccc(O)cc3)cs2)cc1	?	7%
CCOC(=O)C1=C(c2ccccc2)N=c2s/c(=C\c3ccc(O)cc3)c(=O)n2C1c1cccs1 (centres undefined)	13µM*	1%
COC(=O)c1ccc(NC(=O)CN(C)S(=O)(=O)c2ccc3c(c2)CCCC(=O)N3)cc1	-8%	-1%
Cc1cc(C)cc(NC(=O)Cn2cc(S(=O)(=O)NC(C)(C)C)c(S(=O)(=O)NC(C)(C)C)c2)c1	8%	-10%
C[N+](C)(C)CC[N+]1(C)Cc2c(Cl)c(Cl)c(Cl)c(Cl)c2C1	0%	-10%
COC(=O)[C@H]1O[C@@H](c2cc(OC)c(C)c(OC)c2OCc2ccccc2)[C@H](C)[C@@H]2O[C@]12C	3%	-3%
CNC(=S)N/N=C/c1ccccc1Cl	-9%	-5%
SMILES	Cruzain noTriton	Cruzain Triton
O=c1n(Cc2ccccc2Cl)c2ccccc2c2nc(-c3ccccc3)nn12	-9%	3%
CCOC(=O)C1=C(C)NC(=O)NC1c1cn(-c2ccccc2)nc1-c1ccc(OC(C)C)cc1 (centres undefined)	20%	-17%
O=C(NC(=S)Nc1nc2c(s1)CSc1ccccc1-2)c1ccccc1	7.9µM*	-5%
CC(=O)c1ccc2c(c1)C1C(Cl)C(Sc3ccccc3[N+](=O)[O-])CC1C(c1ccccc1)N2 (centres undefined)	4µM*	-6%
Cc1ccc(C)c(CN2C(=O)c3ccccc3S(=O)(=O)c3ccc(C(=O)N4CCCC4)cc32)c1	?	-2%
O=C(On1c(-c2ccccc2)nc2ccccc2c1=O)c1ccco1	?	28µM*
COc1ccc2nc(NC(=O)Cc3cccs3)sc2c1	-13%	0%
COCCCn1c(=N)c(C(=O)NC2CCCC2)cc2c(=O)n3cccc(C)c3nc21	?	-10%
CCOC(=O)c1sc(NC(=O)C(OC(C)=O)c2ccccc2)nc1C (centres undefined)	-2%	-17%
COc1ccc(COc2cc(-c3cccc(OC)c3)nc3ccc(NC(=O)c4ccc(N(C)C)cc4)cc23)cc1	6.3µM*	-2%
Cc1ccc(NC(=O)CN2C(=O)COc3ccc(S(=O)(=O)N4CCCCCC4)cc32)c(C)c1	0%	-2%
COc1cc(/C=N/NC(=O)COc2ccccc2C)ccc1OC(=O)c1cccs1	-13%	0%
CCOC(=O)C1=C(C)N=c2s/c(=C\c3cc(OC)c(OC)c(OC)c3)c(=O)n2C1/C=C/c1ccccc1 (centres undefined)	13%	-3%
COc1ccc2cc(C(=O)NCc3ccc4c(c3)CCN4C(=O)c3ccccc3)[nH]c2c1	?	-1%
COc1ccc(CNC(=O)c2ccc3c(c2)N(Cc2ccccc2)C(=O)c2ccccc2S3(=O)=O)cc1	?	1%
FC(F)(F)c1ccc(C2=Nc3ccccc3NC(c3cccs3)=N2)cc1	9%	-9%

High-throughput results (PubChem)
